Results as given in PubChem BioAssay (Tox21).
Where “and” joins values, the source holds several entries; their conditions need not be identical. Equal values may be shown once. Inconclusive results are not listed. Some structures have more than one record in an assay (separate samples or runs), and their calls can disagree. Calls of active or inactive are those of the source. Unless noted, calls come from the whole dose curve; as a rule, active = well fitted curve in the direction sought with a large enough effect in the repeat runs; inconclusive = weak or mixed curves; inactive = no such curve, though single readings can be large; an effect the other way counts as inactive or inconclusive.

What was measured:
[1] = target: Progesterone receptor (Homo sapiens) (UniProt P06401); assay: qHTS assay to identify small molecule agonists of the progesterone receptor (PR) signaling pathway (AID 1346784; calls by dose curve; note: nearly all actives have a fitted effect of over 30% in size; note: potency is the fitted concentration of half-maximal effect)
Procedure, shortened: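 The screen uses PR-UAS-bla HEK 293T cells in charcoal-stripped serum (2%). Compounds are applied for 16 hr at 37C after a 6 hr pre-incubation, and reporter activity is detected with a FRET beta-lactamase substrate after 2 hr at room temperature.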

[2] = target: Progesterone receptor (Homo sapiens) (UniProt P06401); assay: qHTS assay to identify small molecule antagonists of the progesterone receptor (PR) signaling pathway (AID 1346795; active = well fitted inhibition curve with a large enough effect in the signal ratio in the repeat runs, not every such curve was filed as active; the % refers to the signal ratio; note: potency is the fitted concentration of half-maximal effect)
Procedure, shortened: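 After 6 hr plating at 37C in 2% stripped-serum medium, PR-UAS-bla HEK293T cells got compounds, then 1 nM R5020. Sixteen hours later, LiveBLAzer substrate was applied for 2 hr at room temperature and fluorescence was recorded.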

[3] = qHTS assay to identify small molecule agonists of the progesterone receptor (PR) signaling pathway - cell viability counter screen (AID 1346799; calls by dose curve; note: nearly all actives have a fitted effect of over 45% in size; note: potency is the fitted concentration of half-maximal effect)
Procedure, shortened: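 Viability was scored by ATP luminescence (CellTiter-Glo, 30 min, room temperature) in the same wells used for the reporter readout, after 16 hr compound exposure of PR-UAS-bla HEK293T cells.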

[4] = qHTS assay to identify small molecule antagonists of the TGF-beta/Smad signaling pathway - cell viability counter screen (AID 1346824); note: nearly all actives have a fitted effect of over 50% in size; note: potency is the fitted concentration of half-maximal effect
Procedure, shortened: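 Cytotoxicity counter-screen run in the same wells as the beta-lactamase Smad reporter read: CellTiter-Glo luminescence after 30 min at room temperature. HEK 293T SBE-bla cells had 5 hr compound exposure at 37 C with TGF-beta1 (0.25 ng/mL stock).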

[5] = target: Thyrotropin-releasing hormone receptor (Homo sapiens) (UniProt P34981); assay: qHTS assay to identify small molecule antagonists of the thyrotropin-releasing hormone receptor (TRHR) signaling pathway (AID 1346877; active = well fitted inhibition curve with a large enough effect in the repeat runs, not every such curve was filed as active; note: potency is the fitted concentration of half-maximal effect; for activity, negative = inhibition: series mostly up to about 51 µM)
Procedure, shortened: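 Antagonist mode: after a 5 min room-temperature compound exposure, cells were stimulated with 1 nM (final) TRH. Dye-loaded TRHR-HEK293 cells were used, and calcium-dependent fluorescence was followed for 3 min, with 15-point titrations run in triplicate.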

[6] = target: Thyrotropin-releasing hormone receptor (Homo sapiens) (UniProt P34981); assay: qHTS assay to identify small molecule agonists of the thyrotropin-releasing hormone receptor (TRHR) signaling pathway (AID 1346891; calls by dose curve; note: potency is the fitted concentration of half-maximal effect;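 for activation: HEK293 cells expressing TRHR with calcium dye readout; series mostly up to about 58 µM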)
Procedure, shortened: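 Kinetic fluorescence (3 min, 1 s intervals) reported intracellular calcium after compound transfer onto TRHR-Hek293 cells pre-loaded with dye for 2 h at 37 °C.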

[7] = Human pregnane X receptor (PXR) small molecule agonists, qHTS cell viability counter screen (AID 1346977); note: nearly all actives have a fitted effect of over 50% in size; note: potency is the fitted concentration of half-maximal effect
Procedure, shortened: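 HepG2 cells stably carrying the PXR-Luc reporter are cultured with 5% charcoal-stripped FBS and treated with compounds for 24hr. CellTiter-Fluor is added at 23hr and fluorescence is read after 1hr.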

[8] = qHTS assay to identify small molecule agonists of the TGF-beta/Smad signaling pathway (AID 1346859; active = well fitted activation curve with a large enough effect in the signal ratio in the repeat runs, not every such curve was filed as active; the % refers to the signal ratio; note: series mostly up to about 77 µM)
Procedure, shortened: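 Dual-wavelength fluorescence (460/530 nm emission) quantified beta-lactamase expression under the Smad binding element in HEK 293T cells following 5 hr compound treatment at 37 C.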

[9] = qHTS assay to identify small molecule agonists of the TGF-beta/Smad signaling pathway - cell viability counter screen (AID 1346829); note: nearly all actives have a fitted effect of over 45% in size; note: potency is the fitted concentration of half-maximal effect; for activity change, negative = cytotoxicity: top concentration of the series differs between compounds
Procedure, shortened: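 In parallel with the Smad reporter read, viability of HEK 293T cells stably carrying SBE-bla is quantified by ATP luminescence following 5 hr compound treatment.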

[10] = qHTS assay to identify small molecule antagonists of the progesterone receptor (PR) signaling pathway - cell viability counter screen (AID 1346798); note: nearly all actives have a fitted effect of over 50% in size; note: potency is the fitted concentration of half-maximal effect; for activity change, negative = cytotoxicity: series mostly up to about 92 µM
Procedure, shortened: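 Viability was determined by ATP-based luminescence (CellTiter-Glo) in PR-UAS-bla HEK293T cells cultured in 2% charcoal-stripped serum and incubated 16 hr with compounds under R5020 stimulation.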
% is set by controls: 0 for no effect and ±100 for the full control effect.

Sequence of Progesterone receptor (Homo sapiens) (P06401 whole entry, looked up): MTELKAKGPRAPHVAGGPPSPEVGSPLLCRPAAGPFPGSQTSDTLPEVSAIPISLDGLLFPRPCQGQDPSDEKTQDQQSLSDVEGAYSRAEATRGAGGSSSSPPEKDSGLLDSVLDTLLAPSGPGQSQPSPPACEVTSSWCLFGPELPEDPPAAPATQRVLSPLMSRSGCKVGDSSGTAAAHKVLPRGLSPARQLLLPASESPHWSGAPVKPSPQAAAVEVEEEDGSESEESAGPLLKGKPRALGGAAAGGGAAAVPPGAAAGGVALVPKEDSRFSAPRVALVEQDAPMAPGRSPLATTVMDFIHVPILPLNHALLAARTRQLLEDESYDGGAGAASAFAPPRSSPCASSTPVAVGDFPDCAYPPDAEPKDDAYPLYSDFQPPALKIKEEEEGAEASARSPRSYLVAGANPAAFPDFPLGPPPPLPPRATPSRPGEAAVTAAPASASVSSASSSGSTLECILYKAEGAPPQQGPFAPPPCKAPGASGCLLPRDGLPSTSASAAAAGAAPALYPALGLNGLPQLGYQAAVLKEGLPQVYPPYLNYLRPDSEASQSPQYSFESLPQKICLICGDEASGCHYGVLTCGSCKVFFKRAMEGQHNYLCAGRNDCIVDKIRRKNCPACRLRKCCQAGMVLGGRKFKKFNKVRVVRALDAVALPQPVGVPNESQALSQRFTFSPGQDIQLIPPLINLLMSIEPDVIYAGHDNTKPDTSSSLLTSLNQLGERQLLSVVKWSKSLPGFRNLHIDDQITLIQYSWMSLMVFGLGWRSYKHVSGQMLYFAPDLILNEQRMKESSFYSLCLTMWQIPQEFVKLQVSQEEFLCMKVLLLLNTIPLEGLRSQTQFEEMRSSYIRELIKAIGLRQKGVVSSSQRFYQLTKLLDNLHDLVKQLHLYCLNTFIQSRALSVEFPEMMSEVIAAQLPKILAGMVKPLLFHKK
Sequence of Thyrotropin-releasing hormone receptor (Homo sapiens) (P34981 whole entry, looked up): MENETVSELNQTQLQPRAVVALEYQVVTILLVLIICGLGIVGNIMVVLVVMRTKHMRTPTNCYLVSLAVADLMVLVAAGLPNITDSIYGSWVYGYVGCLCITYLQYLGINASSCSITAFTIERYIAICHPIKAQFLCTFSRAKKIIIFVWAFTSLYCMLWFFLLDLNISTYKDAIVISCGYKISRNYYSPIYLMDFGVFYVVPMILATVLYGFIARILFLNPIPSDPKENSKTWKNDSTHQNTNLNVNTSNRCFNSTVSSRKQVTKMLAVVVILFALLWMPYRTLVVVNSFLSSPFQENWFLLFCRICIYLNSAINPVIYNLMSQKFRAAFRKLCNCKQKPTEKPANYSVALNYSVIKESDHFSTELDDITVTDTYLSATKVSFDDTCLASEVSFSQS

Cc1cc(=O)oc2cc(O)ccc12
inactive: Potency [1] | Potency [2] | Potency [3] | Potency [4] | Potency [5] | Potency [6] | Potency [7]

CN[C@H]1CC[C@@H](c2ccc(Cl)c(Cl)c2)c2ccccc21
inactive: Potency [1] | Potency [3] | Potency [4] | outcome [8]
active: Potency [7] 29.8 µM

C=C1CC[C@H](O)C/C1=C\C=C1/CCC[C@]2(C)[C@@H]([C@H](C)CCCC(C)C)CC[C@@H]12
inactive: Potency [4] | Potency [9] | outcome [8] | Potency [5] | Potency [6] | Potency [7]

Nc1ccc(O)c([N+](=O)[O-])c1
inactive: Potency [4] | Potency [9] | outcome [8] | Potency [5] | Potency [6]

NC(=O)n1c(O)c(C(=O)c2cccs2)c2cc(Cl)ccc21
inactive: Potency [1] | Potency [4] | outcome [8] | Potency [5] | Potency [6]

Nc1ccc([N+](=O)[O-])cc1O
inactive: outcome [8]
active: Potency [7] 30.6 µM

C1=CC2C3C=CC(C3)C2C1 (configuration not stated)
active: Potency [6] 34.1 µM
inactive: Potency [1] | Potency [10] | Potency [4] | outcome [8] | Potency [7]

CCCCCCc1ccc(O)cc1O
inactive: Potency [1] | Potency [4] | Potency [9] | outcome [8] | Potency [5] | Potency [6] | Potency [7]
active: Potency [2] 27.4 µM and 27.3 µM and 23.7 µM

CCCCC(CC)C(=O)O (configuration not stated)
inactive: Potency [1] | Potency [2] | Potency [3] | Potency [4] | outcome [8] | Potency [7]

CC(O)(P(=O)(O)O)P(=O)(O)O
inactive: Potency [10] | Potency [3] | Potency [4] | Potency [9] | outcome [8] | Potency [5] | Potency [6] | Potency [7]

CC(=O)CCC(=O)O
inactive: Potency [3] | Potency [4] | outcome [8] | Potency [7]

O=C1c2c(O)cccc2Cc2cccc(O)c21
inactive: Potency [1] | Potency [2] | Potency [3] | Potency [4] | outcome [8] | Potency [7]

O=C(Nc1ncc([N+](=O)[O-])s1)c1cccs1
active: Potency [4] 10.7 µM | Potency [9] 15.1 µM | Potency [7] 23.7 µM
inactive: Potency [1] | Potency [10] | Potency [3] | outcome [8] | Potency [5] | Potency [6]

CCN(Cc1c(F)cccc1Cl)c1c([N+](=O)[O-])cc(C(F)(F)F)cc1[N+](=O)[O-]
active: Potency [3] 8.63 µM
inactive: Potency [1] | Potency [4] | outcome [8] | Potency [5] | Potency [6] | Potency [7]

O=C(O)CC(O)C(=O)O (configuration not stated)
inactive: Potency [10] | Potency [3] | Potency [4] | outcome [8] | Potency [5] | Potency [6] | Potency [7]

COc1ccc2cc(S(=O)(=O)N[C@H](CC(=O)N[C@H](Cc3ccc(CN4[C@H](C)CCC[C@@H]4C)cc3)C(=O)N(C)C(C)C)c3ccc4c(c3)OCO4)ccc2c1
inactive: Potency [1]
active: Potency [2] 57.9 µM | Potency [3] 29 µM | Potency [7] 13 µM

COc1ccc(C(Cl)=C(c2ccc(OC)cc2)c2ccc(OC)cc2)cc1
active: Potency [2] 6.82 µM and 5.45 µM and 4.22 µM
inactive: Potency [1] | Potency [4] | outcome [8] | Potency [5] | Potency [6] | Potency [7]

CCCCCCCCCCCC[N+](C)(C)Cc1ccccc1
inactive: outcome [8] | Potency [5] | Potency [6]
active: Potency [10] 29.7 µM and 33.5 µM | Potency [3] 8.47 µM and 8.36 µM and 10.6 µM | Potency [4] 48 µM and 33.6 µM and 23.9 µM | Potency [7] 52.8 µM

O=C1OC2(c3ccccc31)c1cc(Br)c(O)c(Br)c1Oc1c2cc(Br)c(O)c1Br
active: Potency [7] 4.93 µM and 9.96 µM and 13.3 µM
inactive: Potency [1] | Potency [3] | Potency [4] | Potency [9]

COc1ccc(OC(F)(F)F)cc1CN[C@H]1CCCN[C@H]1c1ccccc1
inactive: Potency [1] | Potency [4] | Potency [9]
active: Potency [3] 24.3 µM | Potency [7] 54.5 µM

CC1(C)O[C@@H]2C[C@H]3[C@@H]4CCC5=CC(=O)C=C[C@]5(C)[C@@]4(F)[C@@H](O)C[C@]3(C)[C@]2(C(=O)CO)O1
inactive: Potency [10] | Potency [3] | Potency [4] | Potency [9] | outcome [8] | Potency [7]
active: Potency [1] 3.5 nM and 3.9 nM and 3.8 nM

CN1[C@@H]2CC(OC(=O)[C@H](CO)c3ccccc3)C[C@H]1[C@@H]1O[C@@H]12 (some centres not stated)
inactive: Potency [1] | Potency [2] | Potency [3] | Potency [4] | outcome [8] | Potency [7]

Oc1ccccc1
inactive: Potency [10] | Potency [3] | Potency [4] | Potency [9] | outcome [8] | Potency [7]

CCc1nc(N)nc(N)c1-c1ccc(Cl)cc1
active: Potency [7] 49.3 µM
inactive: Potency [1] | Potency [10] | Potency [3] | Potency [4] | outcome [8]
inactive and 16.9 µM (active): Potency [9]

Nc1ccc2c(c1)CN1C(=O)c3ccccc3C1=N2
inactive: activation [1] -0.634% [at 19 µM] | activity change, negative = inhibition [2] -14.5% [at 18.9 µM] | activity change, negative = cytotoxicity [3] -25.1% [at 19 µM] | activity, negative = inhibition [5] -0.792% [at 10.5 µM]
active: Potency [6] 8.27 µM

CC/C(=C(\c1ccccc1)c1ccc(OCCN(C)C)cc1)c1ccccc1
inactive: Potency [1] | outcome [8]
active: Potency [7] 25.1 µM [middle of 5 runs]
55.3 µM (active) and inactive: Potency [9]
12.1 µM (active) and inactive: Potency [5]
15.6 µM (active) and inactive: Potency [6]

CC(C)c1c(C(=O)Nc2ccccc2)c(-c2ccccc2)c(-c2ccc(F)cc2)n1CC[C@@H](O)C[C@@H](O)CC(=O)O
active: Potency [3] 1.48 µM and 227 nM and 2.11 µM
inactive: Potency [4] | outcome [8] | Potency [5] | Potency [6] | Potency [7]
